Among the data in PubChem BioAssay (NCI) are growth values, retold here.

SMILES strings stand for the structures. The panel holds about 83,000 compounds, 20% with a hit somewhere; the sample as a whole holds those more often.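 Growth was measured after 48 h exposure to one concentration of compound in 96-well plates. Values under 10 count as active.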 Values without a mark were called inactive. Calls of active or inactive are those of the source.

Some test systems named below: SK-MEL-2 melanoma; EKVX NSCLC; SN12C renal; UO-31 renal; TK-10 renal; ACHN renal; CAKI-1 renal; A498 renal; CCRF-CEM leukemia; MOLT-4 leukemia; SR leukemia; RPMI-8226 leukemia; OVCAR-8 ovarian; OVCAR-5 ovarian; OVCAR-4 ovarian; SK-OV-3 ovarian; IGROV1 ovarian; OVCAR-3 ovarian; HS 578T breast; NCI/ADR-RES ovarian.
Holding throughout (test): NCI-60 one-dose screen, 48 h (100 = growth as untreated, 0 = no growth, -100 = all killed)
Common to all, as to details: 10 µM unless noted

For the compound `CCOCCNC1=C(Cl)C(=O)c2ccccc2C1=O`, the growth in the assay with SK-MEL-2 melanoma is 92.3%; in the assay with EKVX NSCLC, 106%; in the assay on SN12C renal it was 100%; in the assay with UO-31 renal it was 105%; in the assay on TK-10 renal, 125%; in the assay with ACHN renal, 110%. The growth in the assay with CAKI-1 renal was 115%; in the assay on A498 renal, 94.4%; in the assay with CCRF-CEM leukemia, 102%; in the assay with MOLT-4 leukemia, 89.2%; in the assay with SR leukemia, 89.3%; in the assay on RPMI-8226 leukemia, 90.4%. The growth in the assay with OVCAR-8 ovarian was 106%; in the assay on OVCAR-5 ovarian it was 120%; with OVCAR-4 ovarian, 107%; in the assay on SK-OV-3 ovarian, 108%; with IGROV1 ovarian it was 112%; in the assay on OVCAR-3 ovarian it was 101%. In addition, the growth is 91.9% with HS 578T breast and 103% in the assay with NCI/ADR-RES ovarian.

Turning to `CC1CCN(S(=O)(=O)c2ccc(S(=O)(=O)N3CCCC(c4nc5c(nnn5Cc5cccc(Cl)c5)c(=O)[nH]4)C3)cc2)CC1` (stereo not given), the growth with SK-MEL-2 melanoma was 46.9%; with EKVX NSCLC it was 69.1%; with SN12C renal, 47.3%; in the assay on UO-31 renal, 43.1%; in the assay on TK-10 renal, 71.5%; in the assay with ACHN renal, 71.7%. The growth was 22.2% in the assay with CAKI-1 renal; 38% in the assay on A498 renal; 15.2% in the assay with CCRF-CEM leukemia; 19.2% in the assay with MOLT-4 leukemia; 10.5% in the assay on SR leukemia; 19.9% with RPMI-8226 leukemia. The growth in the assay on OVCAR-8 ovarian was 61.5%; in the assay with OVCAR-5 ovarian it was 97.1%; with OVCAR-4 ovarian, 64.5%; in the assay on SK-OV-3 ovarian it was 72.9%; with IGROV1 ovarian, 60%; in the assay on OVCAR-3 ovarian, 34.3%. The growth is 33.1% with HS 578T breast and 88.6% in the assay on NCI/ADR-RES ovarian.

For `Cc1ccc(Nc2cc(N)nc(N)n2)cc1Cl`, the growth in the assay on SK-MEL-2 melanoma is 103%; in the assay on EKVX NSCLC it was 67.7%; in the assay on SN12C renal, 104%; in the assay with UO-31 renal, 83.4%; in the assay on TK-10 renal, 111%; with ACHN renal, 101%. Further, the growth in the assay on CAKI-1 renal was 81.6%; with A498 renal, 101%; with CCRF-CEM leukemia, 96.6%; in the assay on MOLT-4 leukemia, 93.7%; in the assay on SR leukemia, 108%; in the assay on RPMI-8226 leukemia, 81.6%. The growth with OVCAR-8 ovarian is 94.5%; with OVCAR-5 ovarian it was 94.6%; in the assay with OVCAR-4 ovarian, 90.3%; with SK-OV-3 ovarian, 93.8%; with IGROV1 ovarian, 91%; in the assay on OVCAR-3 ovarian, 96.7%. The growth with HS 578T breast was 98.3%; in the assay with NCI/ADR-RES ovarian, 97%.

Regarding `CCOC(=O)n1ccn(C)c1=S`, the growth is 97.8% with SK-MEL-2 melanoma; 100% in the assay on EKVX NSCLC; 105% with SN12C renal; 80.7% in the assay on UO-31 renal; 98.6% in the assay on TK-10 renal; 99.3% with ACHN renal. In addition, the growth with CAKI-1 renal is 95.4%; in the assay on A498 renal, 115%; in the assay with CCRF-CEM leukemia it was 98%; in the assay with MOLT-4 leukemia, 103%; in the assay with SR leukemia, 94.2%; with RPMI-8226 leukemia, 103%. Besides, the growth was 105% with OVCAR-8 ovarian; 102% in the assay with OVCAR-5 ovarian; 110% in the assay with OVCAR-4 ovarian; 85.3% in the assay on SK-OV-3 ovarian; 110% with IGROV1 ovarian; 106% with OVCAR-3 ovarian. Further, the growth with HS 578T breast was 132%; in the assay on NCI/ADR-RES ovarian, 107%.

As for `CCOc1ccc(NC(=O)CSc2oc(-c3ccccc3)nc2S(=O)(=O)c2ccc(C)cc2)cc1`, the growth in the assay on SK-MEL-2 melanoma was 96.6%; with EKVX NSCLC, 75.1%; in the assay with SN12C renal, 85.2%; with UO-31 renal, 103%; in the assay with TK-10 renal it was 82.4%; with ACHN renal, 58.9%. Also, the growth with CAKI-1 renal was 83.9%; with A498 renal, 86.2%; with CCRF-CEM leukemia, 84.8%; in the assay on MOLT-4 leukemia it was 66.1%; with SR leukemia, 41.3%; with RPMI-8226 leukemia, 71.3%. For the same compound, the growth is 40.2% in the assay with OVCAR-8 ovarian; 101% in the assay on OVCAR-5 ovarian; 51.1% in the assay on OVCAR-4 ovarian; 83.3% with SK-OV-3 ovarian; 95% in the assay with IGROV1 ovarian; 56.8% with OVCAR-3 ovarian. Also, the growth is 59.9% in the assay with HS 578T breast and 58.9% in the assay on NCI/ADR-RES ovarian.

`Nc1c(C(=O)Nc2ccccc2F)sc2nc3c(cc12)CCCC3`: the growth in the assay with SK-MEL-2 melanoma is 43.7%; with EKVX NSCLC, 41.2%; in the assay on SN12C renal, 40%; with UO-31 renal, 46.9%; in the assay on TK-10 renal, 60.9%; in the assay on ACHN renal it was 50.7%. Also, the growth in the assay with CAKI-1 renal was 57.4%; in the assay on A498 renal, -0.37% (active); in the assay on CCRF-CEM leukemia, 22.5%; with MOLT-4 leukemia, 27%; in the assay with SR leukemia, 13.3%; in the assay with RPMI-8226 leukemia, 28%. In addition, the growth was 40.7% in the assay on OVCAR-8 ovarian; 74.7% in the assay on OVCAR-5 ovarian; 54% in the assay with OVCAR-4 ovarian; 26.6% with SK-OV-3 ovarian; 58.9% in the assay with IGROV1 ovarian; 4.6% (active) with OVCAR-3 ovarian. Moreover, the growth was 48.9% in the assay on HS 578T breast and 24.7% in the assay on NCI/ADR-RES ovarian.

Turning to `CN(C)CC1CCC(CN(C)C)C1=O` (stereo not given), the growth was 96.8% in the assay with SK-MEL-2 melanoma; 133% in the assay with EKVX NSCLC; 106% with SN12C renal; 85.4% in the assay with UO-31 renal; 92.1% in the assay with TK-10 renal; 110% in the assay on ACHN renal. Besides, the growth in the assay on CAKI-1 renal was 108%; with A498 renal, 103%; in the assay on CCRF-CEM leukemia, 27.9%; in the assay on MOLT-4 leukemia, 64.4%; in the assay on SR leukemia it was 59.7%; in the assay on RPMI-8226 leukemia, 62.2%. In addition, the growth in the assay on OVCAR-8 ovarian is 105%; with OVCAR-5 ovarian, 122%; in the assay on OVCAR-4 ovarian, 115%; in the assay with SK-OV-3 ovarian, 105%; in the assay on IGROV1 ovarian it was 115%; with OVCAR-3 ovarian it was 132%. Further, the growth in the assay on HS 578T breast was 105%; in the assay on NCI/ADR-RES ovarian, 117%.
